This is a sample that favours compounds with a hit; in the whole collection about 3.5% have one here.
Bim-Mcl-1 – disrupts Bim peptide binding to human Mcl-1. inhibition, % at 10 µM. Bead-based flow cytometry, Bim peptide-Mcl-1 binding. AID 1009. Q07820. 0.1% of 190,000 active; in the data active = inhibition above about 40%;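 note: 0% = no compound tracer wells and 100% = peptide blocker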
Target sequence (Q07820 whole entry, looked up): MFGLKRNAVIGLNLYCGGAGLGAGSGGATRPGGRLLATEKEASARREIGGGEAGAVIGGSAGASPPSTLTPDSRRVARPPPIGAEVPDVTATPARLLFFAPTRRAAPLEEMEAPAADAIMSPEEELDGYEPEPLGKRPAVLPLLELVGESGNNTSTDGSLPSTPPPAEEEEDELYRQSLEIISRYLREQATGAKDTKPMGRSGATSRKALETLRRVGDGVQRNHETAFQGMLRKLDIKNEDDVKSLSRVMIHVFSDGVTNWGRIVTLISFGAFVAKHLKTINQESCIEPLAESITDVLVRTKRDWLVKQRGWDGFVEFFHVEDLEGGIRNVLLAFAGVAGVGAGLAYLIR
eIF4E-4G inh – blocks eIF4E binding to eIF4G; P63073+Q04637; TR-FRET eIF4E-eIF4GI(517-606) binding, 2 h; inhibition, % at 21.7 µM; 0.37% of 220,000 active; AID 782;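 active = inhibition above about 30%, limit read from the data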;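 note: 0% = full FRET control wells and 100% = background wells lacking eIF4GI fragment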
Hck-Nef inh – inhibitors of human Hck kinase activated by Nef | P08631 | Recombinant Hck-YEEI plus Nef, Z-Lyte FRET kinase assay | inhibition, % at 20 µM | 0.68% of 220,000 active | AID 463187;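 active = Hck-Nef kinase inhibition above about 50%, limit read from the data; inactive = inhibition below that limit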;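 note: 0% = DMSO with Hck plus Nef and 100% = Hck alone without Nef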
Mcl1-Noxa inh – disrupts binding of human Mcl-1 to Noxa peptide | Q07820 | TR-FRET Mcl-1/Noxa peptide binding, 2 h | inhibition, % at 21.7 µM | 1.5% of 220,000 active;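 active = compounds that cut the protein-peptide binding signal by more than 50% relative to plate controls in a single-dose test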;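 note: His-tagged Mcl-1 with rhodamine Noxa BH3 peptide and terbium anti-His antibody; 0% = Mcl-1 plus Noxa peptide wells and 100% = peptide-only wells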
Mcl1 Bid PPI – disrupts binding of human Mcl-1 to Bid peptide. TR-FRET Mcl-1/Bid-Dy647 peptide binding, 1536-well. inhibition, % at 21.7 µM. AID 1021. Q07820. 0.97% of 220,000 active;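 active = compounds that cut the binding signal by more than half at the single screening dose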;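 note: His-tagged Mcl-1 with europium anti-His antibody binding Bid BH3 peptide; 0% = Mcl-1 plus peptide wells and 100% = peptide-only wells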
14-3-3 Bad inh – disrupts binding of bovine 14-3-3 zeta to phospho-Bad peptide; TR-FRET 14-3-3zeta/Dy647-pBad peptide displacement, 1 h; inhibition, % at 21.7 µM; 0.71% of 220,000 active; AID 781;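 active = inhibition above about 70%, limit read from the data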;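 note: 0% = full 14-3-3 plus peptide FRET controls and 100% = background without 14-3-3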
Target sequence (P63103 whole entry, looked up): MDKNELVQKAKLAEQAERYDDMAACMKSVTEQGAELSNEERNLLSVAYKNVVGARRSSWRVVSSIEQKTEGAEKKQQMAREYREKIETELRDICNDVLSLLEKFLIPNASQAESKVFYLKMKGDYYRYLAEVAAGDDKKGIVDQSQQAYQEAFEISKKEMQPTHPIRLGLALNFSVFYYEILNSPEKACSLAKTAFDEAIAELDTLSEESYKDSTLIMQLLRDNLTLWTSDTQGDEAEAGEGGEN
Active calls of the source: *; . = no result shown; ! = not confirmed by another sample; [ ] = remark or other dose.

SMILES	Bim-Mcl-1	eIF4E-4G inh	Hck-Nef inh	Mcl1-Noxa inh	Mcl1 Bid PPI	14-3-3 Bad inh
Cc1[nH]nc(SCC(=O)N2CCC(C)CC2)c1[N+](=O)[O-]	-3	4	-2	13	8	-1
O=C(Nc1ccc(N2CCCC2)cc1)c1ccc2ccccc2c1	11	2	4	74*	-34	13
CCN1CCc2c(OCc3ccc(C(=O)OC)o3)cccc2C1=O	-1	1	30	14	92*	-13
Cc1cccn2c(=O)c3cc(C#N)c(=O)n(-c4c(C)n(C)n(-c5ccccc5)c4=O)c3nc12	0	-9	10	8	-31	-4
CC(C)=C1Cc2ccccc2C1=O	2	-1	5	-2	-41	-7
COc1cc(/C=C2\SC(=S)N(CC(=O)Nc3ccc(O)cc3)C2=O)cc(OC)c1OC	0	3	22	77*	-17	57
O=C(O)C1C2CCCCC2=C2CCCCC2C1C(=O)c1ccccc1 (stereo not drawn)	.	0	7	9	-5	-2
CCOc1cc(N2CCOCC2)c(OCC)cc1NC(=O)c1cc(-c2ccco2)nc2ccccc12	-3	8	1	49	78*	63
COCCOC(=O)c1[nH]c2c(c1C)C(=O)CC(c1ccccc1)C2 (stereo not drawn)	3	-1	-8	-4	-10	-5
CCn1c(SCC(=O)Nc2nc(-c3ccc(C)cc3)cs2)nnc1-c1ccccc1	-1	-5	0	-7	6	19
CC(C)Cn1c(N)c(C(=O)COC(=O)c2cc(-c3ccco3)nc3ccccc23)c(=O)n(C)c1=O	1	24	5	97*	22	3
NC(CO)C(=O)NNCc1ccc(O)c(O)c1O (stereo not drawn)	0	22	11	101*	6	50
Clc1ccc(OCCCNCc2ccccc2)c(Br)c1	-5	3	0	21	70*	43
Cc1cc(NC(=O)c2ccc([N+](=O)[O-])cc2)n(C)n1	.	-1	11	11	-22	-1
CCN(c1ccc(NC(=O)CCNC(=O)c2ccco2)cc1)C(C)C	-5	5	6	75*	-60	-23
COC(=O)c1ccc(CSc2ncnc3sc(C)c(C)c23)o1	-2	1	-4	14	59*	-6
COC(=O)/C(=C\Nc1ccc(Oc2ccc(F)cc2F)nc1)NC(=O)c1ccccc1	.	2	-16	4	-3	-6
CC(=O)Nc1nc(-c2cccs2)cs1	1	14	1	15	-31	-16
O=c1c2ccccc2c(C=Nc2cccc(O)c2)c(O)n1-c1ccc2c(c1)OCO2	-4	-17	15	50	60*	23
COc1ccc(CN2C(=O)c3cccnc3C2Nc2ccc(OC)c(Cl)c2)cc1 (stereo not drawn)	-4	-4	3	44	70*	83*
CCOc1c(C)cc(-c2ncccc2O)cc1C	-5	-2	4	0	0	75*!
O=C(Nc1cccc(-c2cn3cccnc3n2)c1)c1ccc2c(c1)OCO2	-1	2	7	57*	41	8
CCOC(=O)c1sc(NC(=O)c2ccncc2)c(C#N)c1C	7	0	2	54*	8	9
COCCCNC(=O)c1cc2c(=O)n3cc(C)ccc3nc2nc1NCC1CCCO1 (stereo not drawn)	-10	0	193*	-1	66*	0
Cc1ccc2[nH]c3c(NCc4ccco4)ncnc3c2c1	4	3	10	55*	-11	-6
SMILES	Bim-Mcl-1	eIF4E-4G inh	Hck-Nef inh	Mcl1-Noxa inh	Mcl1 Bid PPI	14-3-3 Bad inh
COc1ccc2nc(NC(=O)Nc3cccc4ccccc34)sc2c1	0	0	28	75*	-33	-13
COc1ccc(-c2nnc3n2-c2ccccc2SC3)cc1OC	-3	-5	-1	14	-6	78*
O=C1C(C2=NC(C(=O)O)C3C(=O)N(c4ccc(Cl)cc4)C(=O)C23)=C(O)c2ccccc21 (stereo not drawn)	-1	2	0	63*	-21	-4
Cc1ccc(NC(=O)CC2S/C(=N/N=C/c3c[nH]c4ccccc34)NC2=O)cc1 (stereo not drawn)	25	3	7	48	57*	11
CCCCN(Cc1cc2cc(OC)ccc2[nH]c1=O)C(=O)c1ccccn1	-3	-1	1	5	65*	0
c1ccc2cc(CNCc3cccc4ccccc34)ccc2c1	.	-2	3	9	-2	-1
COc1cccc(NS(=O)(=O)c2ccc3c(c2)C2C=CCC2C(c2ccc(C(=O)O)cc2)N3)c1 (stereo not drawn)	6	17	44	97*	14	-1
Cc1cc2nccc(-c3cccnc3)n2n1	2	4	22	-1	-12	-20
CC(=O)Nc1ccc(S(=O)(=O)C(C#N)c2nc3ccccc3nc2NCCCO)cc1 (stereo not drawn)	.	2	165*	9	-7	-4
COc1ccc(C(=O)NC(NC(=O)c2ccc(OC)c(OC)c2)c2ccccc2F)cc1OC	-3	7	-5	33	7	-6
CCN1CCCc2cc(CN(CCN3CCOCC3)C(=S)Nc3cccc(Cl)c3)ccc21	-1	2	-24	30	-53	-13
NNc1nc2c(-c3ccc(Cl)cc3)nnn2c2ccccc12	-3	3	16	68*	12	8
Cc1ccc(-c2nc(N3CCOCC3)sc2C(=O)N2CCOCC2)cc1	-3	3	2	0	-16	-23
CCOc1ccc(OCC)c(NC(=O)CN2CCN(c3cccc(C)c3)CC2)c1	-5	2	-18	24	46	42
COc1cc(NC(=S)NC2CC(C)(C)NC(C)(C)C2)c(OC)cc1Cl	-1	3	6	5	-20	1
Cc1cc(NS(=O)(=O)c2ccc(NC(=O)Cc3cccs3)cc2)no1	-2	-1	12	19	-30	4
N#Cc1c(Cl)nc(N/N=C/c2ccccc2)c(Cl)c1Cl	-4	8	2	41	2	-1
CCOc1ccc(C(=O)Nc2cccc(C(=O)O)c2)cc1Cl	3	-2	8	-1	-29	-6
Cc1ccccc1/C=N/Nc1ccnc2cc(Cl)ccc12	4	3	8	98*	52*	38
COc1cccc(CNc2nc3ccc(C)cc3n3cnnc23)c1	.	-5	26	-17	98*	3
O=S(=O)(c1ccccc1)N1CCCC1c1cccs1 (stereo not drawn)	.	97*	12	0	1	-5
Cc1cc(NC(=O)c2ccc(S(=O)(=O)N3CCOCC3)cc2)no1	-2	0	21	12	-12	-18
COc1ccc(S(=O)(=O)N=C2C=C(C)C(=O)C(C)=C2)cc1	0	4	1	36	-64	72*
